Assay [1] can be described thus: NCI Yeast Anticancer Drug Screen. Data for the rad50 strain (AID 155).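 Also: 0% = growth of vehicle-only cultures of the same strain.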 The following applies: S. cerevisiae rad50 strain growth inhibition; at 50.0 µM; active compounds read high. The method in brief:
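DNA repair mutant yeast, compound exposure, growth read-out; inhibition is taken relative to vehicle.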

A short description of assay [2]: NCI Yeast Anticancer Drug Screen. Data for the mec2-1 strain (AID 157). The following applies: S. cerevisiae mec2-1 strain, at 50.0 µM, active compounds read high. A digest of the protocol:
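Yeast mec2-1 mutant treated with compound. Readout: growth inhibition vs vehicle controls.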

Assay [3] can be described thus: NCI Yeast Anticancer Drug Screen. Data for the sgs1 mgt1 strain (AID 161).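 Also: 0% = growth of cultures given vehicle only.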 To be noted: S. cerevisiae sgs1 mgt1 strain, at 50.0 µM, active compounds read high. The method in brief:
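Read-out: growth inhibition vs vehicle controls. Cells: mutant yeast strain deficient in DNA damage repair.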

Assay [4] can be described thus: NCI Yeast Anticancer Drug Screen. Data for the cln2 rad14 strain (AID 165).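 Also: 0% = growth equal to vehicle treated cultures.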 To be noted: S. cerevisiae cln2 rad14 strain, at 50.0 µM, active compounds read high. The method in brief:
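cln2 rad14 yeast strain; compound exposure; growth inhibition read vs vehicle controls.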

A short description of assay [5]: NCI Yeast Anticancer Drug Screen. Data for the bub3 strain (AID 167). To be noted: S. cerevisiae bub3 mutant strain, at 50.0 µM, active compounds read high. A digest of the protocol: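 In this screen, a yeast mutant lacking normal mitotic checkpoint function is challenged with compound. Relative growth versus vehicle gives the inhibition value.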
Assay [6] can be described thus: NCI Yeast Anticancer Drug Screen. Data for the mlh1 rad18 strain (AID 175). To be noted: S. cerevisiae mlh1 rad18 strain growth inhibition; at 50.0 µM; active compounds read high. A digest of the protocol:
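Yeast w/ defined DNA-repair lesions; compound exposure; growth vs vehicle controls → % inhibition.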

This note sets out measurements from PubChem BioAssay (NCI).

This is part of a sample that, as a whole, favours compounds with a hit. Of some 79,000 tested, about 15% had one in any assay. A number with no mark means an inactive call. Active and inactive are the calls of the source. Rule as the data show it: active = growth inhibition above about 70%; inactive = the rest.

As for `CCOC(=O)C(=O)OCC`, the growth inhibition was 24.9% in assay [1]; -1.05% in assay [2]; -19.1% in assay [3]; -3.7% in assay [4]; 29.8% in assay [5]; 13.8% in assay [6].

As to `C1CCC(C2CCCC[N-]2)[N-]C1.C1CCC(C2CCCC[N-]2)[N-]C1.O=C(O)C(=O)O.[Ru+4]` (stereo not given), the growth inhibition in assay [1] was 31.8%; in assay [2], 9.4%; in assay [3], 16.2%; in assay [4], 11.8%; in assay [5] it was -3.25%; in assay [6], 7.9%.

Regarding `Cc1cc(N(CCC#N)S(=O)(=O)c2ccccc2)ccc1C=Nc1ccc(C(=O)O)cc1`, the growth inhibition in assay [1] is -12.2%; in assay [2], -8.35%; in assay [3], -6.15%; in assay [4], -3.8%; in assay [5] it was 1.85%; in assay [6] it was -6.85%.

In the case of `O=Cc1ccc(-c2ccc([N+](=O)[O-])cc2)o1`, the growth inhibition in assay [1] is 3.7%; in assay [2] it was 9%; in assay [3], -9.5%; in assay [4] it was -7.8%; in assay [5], -0.3%; in assay [6], 3.6%.

Turning to `COC(=O)Cc1oc(=O)n(-c2ccccc2)c(=O)c1C(=O)OC`, the growth inhibition in assay [1] was 6.75%; in assay [2], -3.05%; in assay [3] it was 2.05%; in assay [4], -10.5%; in assay [5] it was 10.1%; in assay [6], -3.6%.

For `CCOC(=O)NC(Nc1ncccn1)(C(=O)OCC)C(F)(F)F` (stereo not given), the growth inhibition was -28.9% in assay [1]; -29.4% in assay [2]; -77.3% in assay [3]; -15.6% in assay [4]; -39.8% in assay [5]; -34.9% in assay [6].

In the case of `N#CC1CNC(N)NC1N` (stereo not given), the growth inhibition in assay [1] was -0.1%; in assay [2], 4.8%; in assay [3], -8.05%; in assay [4] it was -7.95%; in assay [5] it was 7.35%; in assay [6], 1.65%.

Regarding `CC1(C)C=C(C(Br)c2cccc(Cl)c2)C(=O)c2ccccc21` (stereo not given), the growth inhibition in assay [1] is 98.3% (active); in assay [2], 99.6% (active); in assay [3] it was 99.8% (active); in assay [4] it was 99% (active); in assay [5] it was 98.8% (active); in assay [6], 99.3% (active).

Take `CC[N+](CC)(CC)CCC[n+]1ccc(/C=N\O)cc1`: the growth inhibition in assay [1] is 3.1%; in assay [2], -1.6%; in assay [3] it was -16.4%; in assay [4], -8.25%; in assay [5], -0.8%; in assay [6] it was -6.25%.

For the compound `C[n+]1ccccc1C(=O)O`, the growth inhibition is 29.3% in assay [1]; 28.9% in assay [2]; 50.4% in assay [3]; 26.6% in assay [4]; 31.3% in assay [5]; 40.4% in assay [6].

Take `Clc1ccc(N=C2c3ccccc3CN2c2ccc(Cl)cc2)cc1`: the growth inhibition in assay [1] was -32.6%; in assay [2], -20.1%; in assay [3], -14.4%; in assay [4] it was -4.85%; in assay [5] it was -22.3%; in assay [6], -13.9%.

Regarding `CCCC(C(O)CC)[N+](=O)[O-]` (stereo not given), the growth inhibition is 8.65% in assay [1]; -16.1% in assay [2]; 11.7% in assay [3]; 5.35% in assay [4]; -6.25% in assay [5]; 21.6% in assay [6].

With `O=S1OCC#CCOS(=O)OCC#CCO1` (stereo not given), the growth inhibition in assay [1] was -7.1%; in assay [2] it was -23.8%; in assay [3], -7.5%; in assay [4] it was -6.2%; in assay [5], -3.7%; in assay [6], 7.7%.

On to `CCc1cc2c(c3c1CCCC3=O)CC1(C2)Cc2cc(CC)c3c(c2C1)C(=O)CCC3`, for which the growth inhibition in assay [1] was 6.05%; in assay [2] it was -9.9%; in assay [3], -3.6%; in assay [4], 5.4%; in assay [5], 10.7%; in assay [6], 4.5%.

`CNc1ccc(C)cc1S(=O)(=O)c1ccccc1[N+](=O)[O-]`: the growth inhibition in assay [1] is 65.5%; in assay [2], 42.5%; in assay [3], 58.1%; in assay [4] it was 29.2%; in assay [5], 47.1%; in assay [6], 16.1%.

Turning to `CSC1=Nc2ccccc2N(C)c2c1c(-c1ccccc1)nn2C`, the growth inhibition is 34.8% in assay [1]; 32.1% in assay [2]; 28.8% in assay [3]; 28.6% in assay [4]; 43% in assay [5]; 21.6% in assay [6].

For the compound `CCOC(=O)C(Cc1ccc(N=NN(C)C)cc1)NC(=O)CC1c2ccccc2-c2ccccc21` (stereo not given), the growth inhibition in assay [1] was 13.8%; in assay [2] it was 7.2%; in assay [3], 20.7%; in assay [4], -6.25%; in assay [5] it was 47.6%; in assay [6], 8.3%.

Regarding `CCOC(=O)C1CC1c1c(C)c2cc3[nH]c(cc4nc(cc5nc(cc1[nH]2)C(C)=C5CCC(=O)OC)C(CCC(=O)OC)=C4C)c(C)c3C1CC1C(=O)OCC` (stereo not given), the growth inhibition in assay [1] is -7.25%; in assay [2], 36.5%; in assay [3], 29.5%; in assay [4], -19.4%; in assay [5], -6.15%; in assay [6], 39.2%.

Consider `COc1ccc(C2Nc3cc(Cl)ccc3NC3=C2C(=O)CC(C)(C)C3)cc1` (stereo not given), for which the growth inhibition in assay [1] is 52.5%; in assay [2], 30.9%; in assay [3], 41.2%; in assay [4], 28.6%; in assay [5] it was 40.3%; in assay [6], 54.3%.

For the compound `C=C(C)C(=O)O[C@@H]1C[C@@]2(C)O[C@@H]2C[C@H](O)/C(C)=C/[C@H]2OC(=O)C(=C)[C@@H]21`, the growth inhibition was -19.6% in assay [1]; -33.1% in assay [2]; -22.5% in assay [3]; 0.35% in assay [4]; -16.5% in assay [5]; -43.1% in assay [6].
